Source: PubChem BioAssay (NCI)
The panel holds about 83,000 compounds, 20% with a hit somewhere; the sample as a whole holds those more often.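 Compound tested at a single concentration for 48 hours in 96-well plates; a percent growth value below 10 was scored as active.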 Unmarked numbers belong to inactive results. The source made the active and inactive calls.

Columns and labels:
Assay in all cases: NCI-60 one-dose screen, 48 h (100 = growth as untreated, 0 = no growth, -100 = all killed)
Conditions in all cases: 10 µM unless noted
DU-145 prostate = system: DU-145 prostate
K-562 leukemia = system: K-562 leukemia
MALME-3M melanoma = system: MALME-3M melanoma
MDA-MB-231 breast = system: MDA-MB-231 breast
SF-268 CNS = system: SF-268 CNS
SF-295 CNS = system: SF-295 CNS
SF-539 CNS = system: SF-539 CNS
UACC-257 melanoma = system: UACC-257 melanoma
M14 melanoma = system: M14 melanoma
RXF 393 renal = system: RXF 393 renal

Compound	growth (DU-145 prostate)	growth (K-562 leukemia)	growth (MALME-3M melanoma)	growth (MDA-MB-231 breast)	growth (SF-268 CNS)	growth (SF-295 CNS)	growth (SF-539 CNS)	growth (UACC-257 melanoma)	growth (M14 melanoma)	growth (RXF 393 renal)
O=C(O)C(O)C(O)C1[O][Sb]([c]2ccc([N+](=O)[O-])cc2)[O]C1CO (stereo not drawn)	116%	99.6%	116%	99.3%	106%	101%	102%	95.7%	106%	
COC(=O)[C@@H](C)C[C@H](Cc1ccc(F)cc1)NC(=O)c1csc([C@@H](C[C@H](C(C)C)N(C)C(=O)[C@@H](NC(=O)[C@H]2CCCCN2C)C(C)C)OC(C)=O)n1	13.5%	8.92% (active)	47%	4.87% (active)	27%	8.69% (active)	-6.38% (active)		-5.96% (active)	
C=CCc1cc2c(cc1OCC)OCO2	108%	114%	116%	110%	94.8%	93.6%	99.1%	105%	92.9%	
CCNc1nc(Cl)nc(NCC)n1	123%	35.1%	133%	104%	102%	84.1%	97.2%	89%	101%	
COC(=O)[C@@H](C)C[C@H](Cc1ccccc1)NC(=O)c1csc(CC[C@H](C(C)C)N(C)C(=O)[C@@H](NC(=O)[C@H]2CCCCN2C)C(C)C)n1	10.8%	6.9% (active)	61.2%	14.2%	27%	-6.82% (active)	-9.08% (active)		-13.3% (active)	
O=C(Nc1ccc(Br)cc1)c1cc(Br)cc(Br)c1O		96.9%	-12% (active)	-22.4% (active)	32.3%	-8.2% (active)	8.02% (active)	-17.1% (active)	1.78% (active)	-9.8% (active)
O=C(N/N=C\c1ccc(N(CCCl)CCCl)cc1)c1cccc([N+](=O)[O-])c1	85.9%		100%	89.2%	76.7%	88.4%	81%	92.7%	110%	98.5%
O=P(N1CC1)(N1CC1)N1CCc2ccccc21	112%		109%	104%	103%		105%	110%	104%	109%
CCOC(=O)N1CC1	110%		108%	99.2%	98.6%	97.8%	103%	101%	96.5%	106%
COc1ccc(/C=C\c2cc(OC)c(OC)c(OC)c2)cc1NC(=O)/C=C/c1ccc(OC)c(OC)c1	15.9%		51.7%	58.6%	41.7%	5.37% (active)	2.69% (active)	73.9%	23.4%	-15.1% (active)
O=C1C=C2C(=CCOC2O)O1 (stereo not drawn)	9.48% (active)		-28.5% (active)	66%	3.53% (active)	89%	-33.6% (active)	-22.1% (active)	-18.9% (active)	-74.8% (active)
CC(=O)O[C@@H]1CC[C@]2(C)[C@H]3CC[C@]4(C)C(=O)CC[C@H]4[C@@H]3C[C@@H]3SC(N)=N[C@@]32C1	79.2%		55.4%	68.2%	73.9%	42.7%	51.3%	67.1%	41.1%	79.7%
CCCCN(CCCC)P(=O)(Oc1ccccc1)Oc1ccccc1		46.2%	119%	69.3%	84%	64.5%	100%	70.4%	52.3%	55.8%
COc1cc(/C=N/C2=C(C#N)C(c3ccco3)c3c(c4cc(C)ccc4oc3=O)O2)cc(OC)c1OC (stereo not drawn)	107%		97.2%	95.6%	95.2%	92.2%	90.8%	94.2%	93.4%	
COc1cccc2c1c(C(=O)C(=O)Nc1ccn[nH]1)cn2Cc1ccc(F)cc1	104%		112%	109%	100%	143%	99.5%	104%	101%	99.8%
N#CC1(C#N)C(c2ccc(N(CCCl)CCCl)cc2)OC23CCCCC2C1(C#N)C(=N)O3 (stereo not drawn)	56.4%		96.9%	95.3%	69.6%	108%	85%	87.9%	93.9%	73.9%
Cc1cc(N(CCCl)CCCl)ccc1/C=N\NC(=O)c1ccncc1	82.4%	85.2%		96.4%	70.7%	56.2%	60.3%	79.8%	90.4%	91.7%
COc1cc([N+](=O)[O-])c2nc(C)ccc2c1[N+](=O)[O-]	84.9%		88%	94.4%	98%	132%	118%	101%	92.5%	88.2%
COc1ccc(N(CC(=O)NCCC[Te]c2ccccc2)C(=O)CCSC2=C(C)C(=O)c3ccccc3C2=O)cc1	-10.1% (active)		-11.7% (active)	-61.6% (active)	3.17% (active)	-50.1% (active)	-62.6% (active)	0.434% (active)	-38.3% (active)	-26.5% (active)
COC(=O)[C@@H](NC(=O)c1cn(CCC2CCCCC2)c2ccccc12)C(C)(C)C	81.7%		106%	70.1%	68.5%	60.2%	88.1%	73%	59.4%	83.9%
CCc1ccccc1[C@@H]1C[C@]2(C)CCO[C@@H]2OO1	105%		110%	103%	98.3%	101%	111%	96.7%	104%	112%
O=c1[nH]c2ccc([N+](=O)[O-])cc2c(=O)o1	117%		106%	107%		105%	102%	104%	108%	101%

Compound	growth (DU-145 prostate)	growth (K-562 leukemia)	growth (MALME-3M melanoma)	growth (MDA-MB-231 breast)	growth (SF-268 CNS)	growth (SF-295 CNS)	growth (SF-539 CNS)	growth (UACC-257 melanoma)	growth (M14 melanoma)	growth (RXF 393 renal)
CC[C@H](C)[C@@H]1OC(=O)C(C)(C)[C@H](O)[C@H](Cc2ccccc2)OC(=O)[C@H](C(C)C)OC(=O)[C@@H](NC(=O)c2cccc(NC=O)c2O)[C@@H](C)OC1=O	62.7%		77.4%	59.1%	62.1%	28%	52.8%	32.3%	62.8%	87.1%
COc1ccc(/C=C\c2cc(OC)c(OC)c(OC)c2)cc1NC(=O)/C=C/c1cc(OC)c(OC)c(OC)c1	95.2%		58%	63.9%	61.1%	12.5%	44.5%	70.6%	31.6%	1.99% (active)
ClCCN(CCCl)c1ccc(/C=N\N=C\c2ccc(N(CCCl)CCCl)cc2)cc1	42.4%		109%	64.9%	40.7%	10.7%	1.3% (active)	31%	12.9%	
N#CC1C(C#N)C2CCC1C1C2N1c1ccccc1 (stereo not drawn)	118%		85.7%	110%	104%	103%	104%	117%	101%	103%
CC(=O)OC[C@]1(C)C=C2C(=O)[C@](C)(O)C3(CC3)C(C)=C2[C@H]1OC(=O)N(C)CCN(C)C(=O)OC(C)(C)C	3.6% (active)		-44% (active)	4.31% (active)	7.08% (active)	6.27% (active)	-37.1% (active)	33.7%	-29.4% (active)	-68.2% (active)
COC(=O)CCC1=C(C)c2cc3[n-]c(cc4nc(cc5[n-]c(cc1n2)c(CCC(=O)OC)c5C)C=C4C)cc3C.[Cd+2]	9.35% (active)		20.5%	34.9%	11.6%	61.9%	62.2%	78.7%	57.9%	65.7%
Cc1cc(N(CCCl)CCCl)ccc1C=Nc1cccnc1		63.1%	62%	98.4%	80.4%	36.7%	53.5%	61.8%	79.5%	59.7%
CCC(CC)CC1(C)CC2(C)CCOC2OO1 (stereo not drawn)	107%		112%	100%	110%	101%	99.1%	98%	115%	111%
Cc1c2cc(Cl)c3ccccc3c2c[n+]2ccccc12	78.3%		-16.2% (active)	82.5%	-36.3% (active)	18.3%	26.3%		47.5%	
CNCc1cccnc1	111%		124%	126%	104%	95.5%	112%	105%	117%	121%
CC(=O)O[C@H]1CC[C@]2(C)[C@H]3CC[C@]4(C)[C@@H](OC(C)=O)CC[C@H]4[C@@H]3[C@@H](C)[C@]2(O)C1	107%	85.1%		108%	112%		99.6%	127%	109%	114%
Nc1ccc(OCCNS(=O)(=O)c2cccc(S(=O)(=O)F)c2)c(Cl)c1		95.1%	86.2%	100%	102%	89.2%	93.5%	75.4%	97.3%	
Cc1sc2c(c1C)C(c1ccc(Cl)cc1)=N[C@@H](CC(=O)OC(C)(C)C)c1nnc(C)n1-2	57%		57%	42.8%	51%	37.6%	37.5%	58.1%	43%	
COc1ccc(/C=C/c2cc(OC)c(OC)c(OC)c2)cc1NC(=O)/C=C/c1ccc(F)cc1	10.1%		42.7%	56.1%	45.2%	-2.11% (active)	-0.885% (active)	59.3%	13.4%	-19.1% (active)
Cc1ccc(C(=O)NCCCOc2ccc(N3C(N)=NC(N)=NC3(C)C)cc2Cl)cc1S(=O)(=O)F	126%		70.4%	98.6%	54.3%	111%	54.1%		76.7%	
O=C(O)C(Cl)(Cl)C(F)(F)F	108%		105%	102%	99.3%	99.9%	102%	105%	105%	
CC1(C)N=C(N)N=C(N)N1c1ccc(CCC(=O)Nc2ccc(S(=O)(=O)F)cc2)c(Cl)c1	40.2%		83.1%	51.7%	28.1%	30%	11.9%		23.4%	
Cc1cc(NC(=O)NCc2ccc(N3C(N)=NC(N)=NC3(C)C)cc2)ccc1S(=O)(=O)F	42.7%		56.9%	58.5%	31.6%	27.9%	19.5%		29.5%	
COP(=S)(N1CC1)N1CC1	123%		105%	93%	112%	104%	94.3%	147%	99.5%	114%
O=C([O][Hg][CH2]C1COCC([CH2][Hg][O]C(=O)c2ccccc2)O1)c1ccccc1 (stereo not drawn)		4.71% (active)	-80.5% (active)	105%	104%	96.8%	113%	-69.4% (active)	71.7%	87.5%
NC(=Nc1ccccc1)N[N+](=O)[O-]	111%		103%	115%	102%	113%		112%	99.9%	95.2%
